# The supplement of paper PMC8728848
# This is one part of a sample in which the strongest signals are shown more often than they occur.
# B1: Eap (Staphylococcus aureus), A0A7L5PYT7 (protein)
# chain: MKFKSLITTTLALGVLASTGANFNNNEAAAAAKPLDKSSSSLHHGYSKVHVPYAITVNGTSQNILSSLTFNKNQNISYKDLEDRVKSVLKSDRGISDIDLRLSKQAKYTVYFKNGTKKVIDLKAGIYTADLINTSEIKAININVDTKKQVEDKKKDKANYQVPYTITVNGTSQNILSNLTFNKNQNISYKDLEDKVKSVLESNRGITDVDLRLSKQAKYTVNFKNGTKKVIDLKSGIYTANLINSSDIKSININVDTKKHIENKAKRNYQVPYSINLNGTSTNILSNLSFSNKPWTNYKNLTSQIKSVLKHDRGISEQDLKYAKKAYYTVYFKNGGKRILQLNSKNYTANLVHAKDVKRIEITVKTGTKAKADRYVPYTIAVNGTSTPILSDLKFTGDPRVGYKDISKKVKSVLKHDRGIGERELKYAKKATYTVHFKNGTKKVININSNISQLNLLYVQDIKKIDIDVKTGTKAKADSYVPYTIAVNGTSTPILSKLKISNKQLISYKYLNDKVKSVLKSERGISDLDLKFAKQAKYTVYFKNGKKQVVNLKSDIFTPNLFSAKDIKKIDIDVKQYTKSKKNK
# B2: PfulAvr4 2 (Pseudocercospora fuligena) (protein)
# chain: HHHHHHDYKDDDDKAKPIKPFACPPKDFTTTKCQGPVDCLYANPLSCLGYIQCVCDDDACSTATPYAKSCPTGLAWVEKLKRCDGIKKSACPKKMYEGS
# Tests used:
# Assay in all cases: glycan array binding signal (z-score within array); higher = stronger binding
# Settings in all cases: glycan notation: IUPAC condensed, linker removed
# [1] = target: Neu5Gc(a2-3)Gal(b1-3)GlcNAc
# Outline: (§1)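 The Consortium for Functional Glycomics database supplied 3228 glycan arrays, of which those lacking an available protein sequence were dropped. The binding signal, a within-array Z-score, was averaged across arrays of the same protein sequence and across linkers. Negative scores can be read as non-binding.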
# [2] = target: Fuc(a1-2)Gal(b1-3)GalNAc(b1-3)Gal(a1-4)Gal(b1-4)Glc
# Outline: as §1
# [3] = target: Fuc(a1-2)Gal(b1-4)GlcNAc(b1-2)Man(a1-3)[Fuc(a1-2)Gal(b1-4)GlcNAc(b1-2)Man(a1-6)]Man(b1-4)GlcNAc(b1-4)[Fuc(a1-6)]GlcNAc
# Outline: as §1
# [4] = target: Fuc(a1-2)Gal(b1-4)[Fuc(a1-3)]GlcNAc(b1-2)[Fuc(a1-2)Gal(b1-4)[Fuc(a1-3)]GlcNAc(b1-4)]Man(a1-3)[Fuc(a1-2)Gal(b1-4)[Fuc(a1-3)]GlcNAc(b1-2)Man(a1-6)]Man(b1-4)GlcNAc(b1-4)GlcNAc
# Outline: as §1
# [5] = target: Fuc(a1-2)Gal(b1-4)[Fuc(a1-3)]GlcNAc(b1-3)Gal(b1-4)[Fuc(a1-3)]GlcNAc
# Outline: as §1
# Fuc(a1-2)Gal6S(b1-4)Glc = target: Fuc(a1-2)Gal6S(b1-4)Glc
# Outline: as §1
# [6] = target: Fuc(a1-2)[Gal(a1-3)]Gal(b1-4)GlcNAc(b1-6)GalNAc
# Outline: as §1
# [7] = target: Fuc(a1-2)[GalNAc(a1-3)]Gal(b1-3)GalNAc(a1-3)[Fuc(a1-2)]Gal(b1-4)GlcNAc
# Outline: as §1
# [8] = target: Gal(a1-4)Gal(b1-4)GlcNAc(b1-2)Man(a1-3)[Gal(a1-4)Gal(b1-4)GlcNAc(b1-2)Man(a1-6)]Man(b1-4)GlcNAc(b1-4)GlcNAc
# Outline: as §1
# Gal(b1-3)GlcNAc(b1-2)Man = target: Gal(b1-3)GlcNAc(b1-2)Man
# Outline: as §1
# [9] = target: Gal(b1-3)GlcNAc(b1-2)Man(a1-3)[GlcNAc(b1-4)][Gal(b1-3)GlcNAc(b1-2)Man(a1-6)]Man(b1-4)GlcNAc(b1-4)GlcNAc
# Outline: as §1
# [10] = target: Gal(b1-3)GlcNAc(b1-2)[Gal(b1-3)GlcNAc(b1-6)]Man(a1-6)[Gal(b1-3)GlcNAc(b1-2)Man(a1-3)]Man(b1-4)GlcNAc(b1-4)GlcNAc
# Outline: as §1
# [11] = target: Gal(b1-3)GlcNAc(b1-3)Gal(b1-4)Glc
# Outline: as §1
# [12] = target: Gal(b1-3)GlcNAc(b1-3)Gal(b1-4)GlcNAc
# Outline: as §1
# [13] = target: Gal(b1-3)[Fuc(a1-4)]GlcNAc
# Outline: as §1
# [14] = target: Gal(b1-4)GlcNAc(b1-2)Man(a1-3)[GlcNAc(b1-2)Man(a1-6)]Man(b1-4)GlcNAc(b1-4)GlcNAc
# Outline: as §1
# [15] = target: Gal(b1-4)GlcNAc(b1-2)Man(a1-3)[GlcNAc(b1-4)][Gal(b1-4)GlcNAc(b1-2)Man(a1-6)]Man(b1-4)GlcNAc(b1-4)GlcNAc
# Outline: as §1
# [16] = target: Gal(b1-4)GlcNAc(b1-2)Man(a1-3)[Man(a1-6)]Man(b1-4)GlcNAc(b1-4)GlcNAc
# Outline: as §1
# [17] = target: Gal(b1-4)GlcNAc(b1-2)[Gal(b1-4)GlcNAc(b1-4)]Man(a1-3)[Gal(b1-4)GlcNAc(b1-2)[Gal(b1-4)GlcNAc(b1-6)]Man(a1-6)]Man(b1-4)GlcNAc(b1-4)GlcNAc
# Outline: as §1
# [18] = target: Gal(b1-4)GlcNAc(b1-3)Gal(b1-4)GlcNAc(b1-2)[Gal(b1-4)GlcNAc(b1-3)Gal(b1-4)GlcNAc(b1-6)]Man(a1-6)[Gal(b1-4)GlcNAc(b1-3)Gal(b1-4)GlcNAc(b1-2)Man(a1-3)]Man(b1-4)GlcNAc(b1-4)GlcNAc
# Outline: as §1
# [19] = target: Gal(b1-4)GlcNAc(b1-3)Gal(b1-4)GlcNAc(b1-3)Gal(b1-4)GlcNAc(b1-3)Gal(b1-4)GlcNAc(b1-2)Man(a1-3)[Gal(b1-4)GlcNAc(b1-3)Gal(b1-4)GlcNAc(b1-3)Gal(b1-4)GlcNAc(b1-3)Gal(b1-4)GlcNAc(b1-2)Man(a1-6)]Man(b1-4)GlcNAc(b1-4)[Fuc(a1-6)]GlcNAc
# Outline: as §1
# [20] = target: Gal(b1-4)GlcNAc(b1-3)[GlcNAc(b1-6)]Gal(b1-4)GlcNAc
# Outline: as §1
# Gal3S(b1-3)GlcNAc = target: Gal3S(b1-3)GlcNAc
# Outline: as §1
# [21] = target: Gal3S(b1-4)[Fuc(a1-3)]Glc6S
# Outline: as §1
# GalNAc6S(b1-4)GlcNAc = target: GalNAc6S(b1-4)GlcNAc
# Outline: as §1
# [22] = target: GlcNAc(a1-4)Gal(b1-4)GlcNAc
# Outline: as §1
# GlcNAc(b1-3)Man = target: GlcNAc(b1-3)Man
# Outline: as §1
# [23] = target: GlcNAc6S(b1-3)Gal(b1-4)GlcNAc
# Outline: as §1
# [24] = target: Man(a1-2)Man(a1-3)[Man(a1-2)Man(a1-6)]Man(a1-6)[Man(a1-2)Man(a1-2)Man(a1-3)]Man
# Outline: as §1
# [25] = target: Neu5Ac(a2-3)Gal(b1-3)GalNAc
# Outline: as §1
# [26] = target: Neu5Ac(a2-3)Gal(b1-3)GalNAc(b1-3)Gal(a1-4)Gal(b1-4)Glc
# Outline: as §1
# [27] = target: Neu5Ac(a2-3)Gal(b1-3)GlcNAc(b1-2)Man(a1-3)[Neu5Ac(a2-3)Gal(b1-3)GlcNAc(b1-2)Man(a1-6)]Man(b1-4)GlcNAc(b1-4)GlcNAc
# Outline: as §1
# [28] = target: Neu5Ac(a2-3)Gal(b1-3)GlcNAc(b1-3)GalNAc
# Outline: as §1
# [29] = target: Neu5Ac(a2-3)Gal(b1-4)GlcNAc(b1-2)Man
# Outline: as §1
# [30] = target: Neu5Ac(a2-3)Gal(b1-4)GlcNAc(b1-2)[Neu5Ac(a2-3)Gal(b1-4)GlcNAc(b1-4)]Man(a1-3)[GlcNAc(b1-4)][Neu5Ac(a2-3)Gal(b1-4)GlcNAc(b1-4)Man(a1-6)]Man(b1-4)GlcNAc(b1-4)GlcNAc
# Outline: as §1
# [31] = target: Neu5Ac(a2-3)Gal(b1-4)GlcNAc(b1-3)Gal(b1-4)GlcNAc(b1-3)[Neu5Ac(a2-3)Gal(b1-4)GlcNAc(b1-3)Gal(b1-4)GlcNAc(b1-6)]GalNAc
# Outline: as §1
# [32] = target: Neu5Ac(a2-3)Gal(b1-4)[Fuc(a1-3)]GlcNAc(b1-3)GalNAc
# Outline: as §1
# [33] = target: Neu5Ac(a2-3)Gal6S(b1-4)GlcNAc
# Outline: as §1
# [34] = target: Neu5Ac(a2-6)Gal(b1-4)GlcNAc(b1-2)Man(a1-3)Man(b1-4)GlcNAc(b1-4)GlcNAc
# Outline: as §1
# [35] = target: Neu5Ac(a2-6)Gal(b1-4)GlcNAc(b1-3)Gal(b1-3)GlcNAc
# Outline: as §1
# [36] = target: Neu5Ac(a2-6)GlcNAc(b1-4)GlcNAc(b1-4)GlcNAc
# Outline: as §1
# [37] = target: Neu5Gc(a2-3)Gal(b1-4)GlcNAc
# Outline: as §1
binder,measurement,setting,value
B1,glycan array binding signal (z-score),[1],-0.196
B2,glycan array binding signal (z-score),[2],0.285
same,glycan array binding signal (z-score),[3],2.88
same,glycan array binding signal (z-score),[4],4.77
same,glycan array binding signal (z-score),[5],-0.355
same,glycan array binding signal (z-score),Fuc(a1-2)Gal6S(b1-4)Glc,-0.291
same,glycan array binding signal (z-score),[6],-0.178
same,glycan array binding signal (z-score),[7],3.28
same,glycan array binding signal (z-score),[8],1.43
same,glycan array binding signal (z-score),Gal(b1-3)GlcNAc(b1-2)Man,-0.279
same,glycan array binding signal (z-score),[9],8.86
same,glycan array binding signal (z-score),[10],-0.063
same,glycan array binding signal (z-score),[11],0.144
same,glycan array binding signal (z-score),[12],-0.311
same,glycan array binding signal (z-score),[13],-0.218
same,glycan array binding signal (z-score),[14],-0.331
same,glycan array binding signal (z-score),[15],-0.216
same,glycan array binding signal (z-score),[16],9.66
same,glycan array binding signal (z-score),[17],-0.113
same,glycan array binding signal (z-score),[18],4.76
same,glycan array binding signal (z-score),[19],-0.233
same,glycan array binding signal (z-score),[20],5.97
same,glycan array binding signal (z-score),Gal3S(b1-3)GlcNAc,-0.314
same,glycan array binding signal (z-score),[21],-0.272
same,glycan array binding signal (z-score),GalNAc6S(b1-4)GlcNAc,-0.276
same,glycan array binding signal (z-score),[22],-0.432
same,glycan array binding signal (z-score),GlcNAc(b1-3)Man,4.99
same,glycan array binding signal (z-score),[23],-0.273
same,glycan array binding signal (z-score),[24],-0.359
same,glycan array binding signal (z-score),[25],-0.292
same,glycan array binding signal (z-score),[26],-0.326
same,glycan array binding signal (z-score),[27],7.16
same,glycan array binding signal (z-score),[28],-0.01
same,glycan array binding signal (z-score),[29],5.08
same,glycan array binding signal (z-score),[30],-0.253
same,glycan array binding signal (z-score),[31],-0.158
same,glycan array binding signal (z-score),[32],0.545
same,glycan array binding signal (z-score),[33],-0.482
same,glycan array binding signal (z-score),[34],-0.224
same,glycan array binding signal (z-score),[35],-0.344
same,glycan array binding signal (z-score),[36],3.75
same,glycan array binding signal (z-score),[37],-0.214
